Among the data in PubChem BioAssay AID1053118 (Broad Institute, 2014) are outcome values, retold here.

Potency and affinity values are given separately. Active and inactive are the calls of the source.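 The calls were made as follows: active = fitted half-maximal concentration for ATP signal loss at most twice the top valid dose; inconclusive = flat curve between -70 and -30%, or an invalid fit; inactive = flat within ±30%, wrong direction, or potency past limit.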

This test is described as follows: viability loss in HepG2 hepatoma cells – cell-based, cherry-picks, set 5, cytotoxicity control, dose response (AID 1053118). Conditions: ATP luminescence, 72 h; series mostly up to 26 µM.
On to `S=C(NCC1CCCO1)Nc1ccc(Cl)cc1Cl` (stereo unspecified), for which the outcome was inactive.

Consider `O=C(NCCS(=O)(=O)N1CCN(c2ccc(F)cc2)CC1)c1ccc(Br)o1`, for which the molecule was classed as inactive.

Consider `C[C@H](CO)N1C[C@H](C)[C@@H](CN(C)C(=O)c2cccc(F)c2)Oc2ncc(-c3ccccc3)cc2C1=O`, for which the call was inactive.

With `COC(=O)c1cn(CC(=O)NCc2ccco2)c2ccccc12`, the molecule was classed as inactive.

Take `C[C@@H]1CN([C@@H](C)CO)C(=O)c2cc(-c3ccncc3)cnc2O[C@@H]1CN(C)C(=O)Cc1cccnc1`: the molecule was called inactive.

In the case of `COc1cccc(CN2CCN(C(=O)c3ccc(-c4ccccc4)cc3)CC2)c1OC`, the call was inactive.

Consider `C[C@H](CO)N1C[C@H](C)[C@@H](CN(C)Cc2ccccc2)Oc2ncc(-c3ccccc3)cc2C1=O`, for which the outcome was inactive.

Turning to `C[C@H]1CN([C@@H](C)CO)C(=O)c2cc(-c3ccccc3)cnc2O[C@@H]1CN(C)C(=O)c1cccc(F)c1`, the call was inactive.

On to `Cc1cccc(N2CCN(S(=O)(=O)c3cn(C)cn3)CC2)c1C`, for which the outcome was inactive.

Regarding `CC(C)(C)[S@@](=O)N1Cc2cc(C(=O)NCc3ccccc3F)nc(-c3cccc(-c4cncnc4)c3)c2[C@H]1CCO`, the molecule was classed as inactive.

As to `C[C@H]1CN([C@@H](C)CO)C(=O)c2cc(NC(=O)C3CCCCC3)ccc2O[C@@H]1CN(C)Cc1ccc(-c2ccccc2)cc1`, the molecule was classed as inactive.

Regarding `COC(=O)C[C@H]1CC[C@H]2[C@H](COc3ccc(NC(=O)Cc4cccs4)cc3C(=O)N2C)O1`, the molecule was classed as inactive.

As for `N#C[C@@H]1[C@@H](c2ccccc2C2=CCCCC2)[C@@H](CO)N1S(=O)(=O)c1ccccc1`, the result was inactive.

As for `C[C@H](O)C#Cc1ccc2c(c1)O[C@H](CN(C)C)[C@@H](C)CN([C@H](C)CO)S2(=O)=O`, the call was inactive.

Regarding `COC(=O)C[C@@H]1CC[C@H]2[C@@H](COc3ccc(NC(=O)Cc4cccs4)cc3C(=O)N2C)O1`, the outcome was inactive.

For `Cc1oc2ccc(O)cc2c1C(=O)c1ccc(Br)cc1`, the result was inactive.

In the case of `CCOc1cccc(C(=O)Nc2ccc(N(CC)CC)cc2)c1`, the result was inactive.

`O=C(OCC(O)C(O)COC(=O)c1ccccc1)c1ccccc1` (stereo unspecified): the call was inactive.

`Cc1c(NC(=O)c2ccc3nsnc3c2)cccc1[N+](=O)[O-]`: the molecule was called inactive.

For the molecule `COC(=O)C[C@@H]1CC[C@@H]2[C@@H](COc3ccc(NC(=O)Cc4cccs4)cc3C(=O)N2C)O1`, the molecule was classed as inactive.

For the molecule `C[C@@H](O)C#Cc1ccc2c(c1)O[C@@H](CN(C)C)[C@@H](C)CN([C@@H](C)CO)S2(=O)=O`, the molecule was classed as inactive.

Regarding `COc1cccc(CNC(=O)CCc2nnc3ccc(NCCCN4CCCC4=O)nn23)c1`, the molecule was classed as inactive.

In the case of `N#Cc1ccc(-c2ccc3c(c2)[C@@H]2[C@@H](CCN2S(=O)(=O)c2ccccc2F)[C@H](CO)N3)cc1`, the outcome was inactive.

On to `COc1ccc(C)cc1N(CC(=O)Nc1cccc(N(C)S(C)(=O)=O)c1)S(C)(=O)=O`, for which the molecule was called inactive.

On to `C[C@H]1CN([C@@H](C)CO)C(=O)c2cc(NC(=O)CCCN(C)C)ccc2O[C@@H]1CN(C)Cc1ccc(-c2ccccc2)cc1`, for which the result was inactive.

Turning to `N#Cc1ccc(-c2ccc3c(c2)[C@H]2[C@H](CCN2S(=O)(=O)c2cccc(F)c2)[C@H](CO)N3)cc1`, the call was inactive.

As for `Cc1ccc(S(=O)(=O)N2CC[C@@H]3[C@H]2c2cc(-c4cccc(C(=O)N(C)C)c4)ccc2N[C@@H]3CO)cc1`, the molecule was called inactive.

As to `CCC(C)(C)NC(=O)C(OC(=O)c1ccco1)c1ccccc1OC` (stereo unspecified), the molecule was called inactive.

With `O=C(Nc1nc(-c2ccncc2)cs1)C1COc2ccccc2O1` (stereo unspecified), the outcome was inactive.

As for `O=C(CCC(=O)c1cccs1)NCc1cccnc1`, the result was inactive.

For `C[C@H]1CN([C@@H](C)CO)C(=O)c2cccc(NC(=O)Nc3ccc(C(F)(F)F)cc3)c2O[C@H]1CN(C)C(=O)Nc1cccc2ccccc12`, the molecule was classed as inactive.

Turning to `O=C(c1cccnc1)N1C[C@H]2[C@@H](c3ccccc31)[C@@H](CO)N2CC1CCCC1`, the outcome was inactive.

As for `Cc1ccc(S(=O)(=O)N2CC[C@@H]3[C@@H](CO)Nc4ccc(-c5cccc(C(=O)N(C)C)c5)cc4[C@@H]32)cc1`, the result was inactive.

In the case of `CC(C)(C)[S@@](=O)N1Cc2cc(C(=O)NCc3ccccc3F)nc(-c3cccc(-c4ccncc4)c3)c2[C@H]1CCO`, the molecule was classed as inactive.

Regarding `O=C(Nc1ccccc1F)N1C[C@@H]2[C@H](c3ccccc31)[C@@H](CO)N2C(=O)C1CC1`, the molecule was called inactive.

Take `O=C(CCNS(=O)(=O)c1cccc2nonc12)NC1CCCc2ccccc21` (stereo unspecified): the result was inactive.
